# Reference: PubChem BioAssay (NCATS)
# Records with an inconclusive call do not appear. A call without a number means that no potency is given here. Activity calls are given as the source filed them. Calls come from the whole dose curve; as a rule, active = well fitted inhibition curve with a large enough effect; inconclusive = small, poorly fitted or top-dose-only effect; inactive = flat fitted curve, though single readings scatter.
# What was measured:
# Assay in all cases: qHTS profiling for inhibitors of Plasmodium falciparum proliferation (AID 504749); note: nearly all actives have a fitted effect of over 60% in size
# Conditions in all cases: P. falciparum in erythrocytes, SYBR Green DNA, 72 h; series mostly up to 28.7 µM
# CP215 = system: CP215
# In short: (§1)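 SYBR Green fluorescence (ex 485 nm, em 535 nm) reports parasite DNA after 72 h compound exposure of infected red cells at 0.3% parasitemia, 2.5% hematocrit; signal normalized to 0.29 uM artemisinin and vehicle wells.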
# CP217 = system: CP217
# In short: as §1
# CP237 = system: CP237
# In short: as §1
# CP238 = system: CP238
# In short: as §1
# CP247 = system: CP247
# In short: as §1
# CP250 = system: CP250
# In short: as §1
# CP252 = system: CP252
# In short: as §1
# CP256 = system: CP256
# In short: as §1
# CP260 = system: CP260
# In short: as §1
# CP262 = system: CP262
# In short: as §1
# Potency is the fitted concentration of half-maximal effect.
Compound,Potency (CP215),Potency (CP217),Potency (CP237),Potency (CP238),Potency (CP247),Potency (CP250),Potency (CP252),Potency (CP256),Potency (CP260),Potency (CP262)
O=Cc1ccco1,inactive,inactive,inactive,inactive,inactive,inactive,inactive,inactive,inactive,inactive
Clc1ccc(Cl)cc1,inactive,inactive,inactive,inactive,inactive,inactive,inactive,inactive,inactive,inactive
O=C1CCO1,inactive,inactive,inactive,inactive,inactive,inactive,inactive,inactive,inactive,inactive
CCCCNCC(O)c1ccc(O)cc1 (centres undefined),inactive,inactive,inactive,inactive,inactive,inactive,inactive,inactive,inactive,inactive
C=CCN1CCC23c4c5ccc(O)c4O[C@H]2C(=O)CC[C@@]3(O)C1C5 (some centres undefined),inactive,inactive,inactive,inactive,inactive,inactive,inactive,inactive,inactive,inactive
COCC(C)N(C(=O)CCl)c1c(C)csc1C (centres undefined),inactive,inactive,inactive,inactive,inactive,inactive,inactive,inactive,inactive,inactive
CN1c2ccccc2C(NCCCCCCC(=O)O)c2ccc(Cl)cc2S1(=O)=O (centres undefined),inactive,inactive,inactive,inactive,inactive,inactive,inactive,inactive,inactive,inactive
CCCC(C)C1(CC)C(=O)NC(=O)NC1=O (centres undefined),inactive,inactive,inactive,inactive,inactive,inactive,inactive,inactive,inactive,inactive
O=C1CC[C@@]2(O)C3Cc4ccc(O)c5c4C2(CCN3CC2CC2)[C@H]1O5 (some centres undefined),inactive,inactive,inactive,inactive,inactive,inactive,inactive,inactive,inactive,inactive
Clc1ccc(C2(Cn3cncn3)OCCO2)c(Cl)c1,inactive,inactive,inactive,inactive,inactive,inactive,inactive,inactive,inactive,inactive
COc1ccc(OC)c(C(O)C(C)N)c1 (centres undefined),inactive,inactive,inactive,inactive,inactive,inactive,inactive,inactive,inactive,inactive
C[CH2][Hg][S]c1ccccc1C(=O)O,1.51 µM (active),3.98 µM (active),1.26 µM (active),3.55 µM (active),3.16 µM (active),3.55 µM (active),3.16 µM (active),3.16 µM (active),1 µM (active),
CCC1(c2ccccc2)C(=O)NC(=O)NC1=O,inactive,inactive,inactive,inactive,inactive,inactive,inactive,inactive,inactive,inactive
O=[N+]([O-])c1cc(I)c(O)c(I)c1,inactive,inactive,inactive,inactive,inactive,inactive,inactive,inactive,inactive,inactive
CNC(=O)OCC[N+](C)(C)C,inactive,inactive,inactive,inactive,inactive,inactive,inactive,inactive,inactive,inactive
ClCC1CO1 (centres undefined),inactive,inactive,inactive,inactive,inactive,inactive,inactive,inactive,inactive,inactive
O=C(NCNC(=O)NC1C(=O)NC(=O)N1CO)NC1C(=O)NC(=O)N1CO (centres undefined),inactive,inactive,inactive,inactive,inactive,inactive,inactive,inactive,inactive,inactive
CCCN1CCCC2Cc3[nH]ncc3CC21 (centres undefined),,inactive,inactive,inactive,inactive,inactive,inactive,inactive,inactive,
CCC(C)(S(=O)(=O)CC)S(=O)(=O)CC,inactive,inactive,inactive,inactive,inactive,,inactive,inactive,,inactive
CCC1C(C)=NN=C(c2ccc(OC)c(OC)c2)c2cc(OC)c(OC)cc21 (centres undefined),,inactive,,inactive,inactive,inactive,inactive,inactive,inactive,inactive
c1ccc(C2(N3CCCC3)CCCCC2)cc1,,8.91 µM (active),11.2 µM (active),,7.94 µM (active),,,,8.91 µM (active),
c1csc(C2(N3CCCCC3)CCCCC2)c1,inactive,inactive,,inactive,inactive,inactive,inactive,inactive,inactive,inactive
O=c1c2ccccc2[se]n1-c1ccccc1,inactive,,,,,,inactive,inactive,inactive,inactive
CNC(=O)Oc1ccccc1C(=O)Nc1ccccc1,,,inactive,inactive,,inactive,inactive,,inactive,
C=CCC1(C(C)CCC)C(=O)N=C(S)NC1=O (centres undefined),,inactive,inactive,inactive,inactive,inactive,inactive,inactive,inactive,
